Results on 36 compounds are retold here after PubChem BioAssay.

One experiment relates to Lefty1. The experiment is described as follows: Lefty1 binders on small-molecule microarrays, primary screen, biochemical, small-molecule microarray, 635/667 nm fluorescence (AID 1139). To be noted: small-molecule microarray binding, fluorescence 635/667; higher = more signal.
In turn, `C=C(C)c1cc2c(c(CCCCCC)n1)[Si](C(C)C)(C(C)C)OC2` displayed a composite z-score of -0.174.
On the same count and under the same terms, with `CCCCC(O)C1C=CC2C(=O)N(c3ccccc3)C(=O)C2N1Nc1ccc(C(C)C)cc1` (configuration not stated) the figure was 0.451.
For the compound `COCCOC(=O)N1C(=O)[C@@]2(c3cc(C#CC4=CCCCC4)ccc31)[C@H](c1ccc(OCCO)cc1)N1[C@H](c3ccccc3)[C@H](c3ccccc3)OC(=O)[C@H]1[C@@H]2C(=O)N1CCN(c2ncccn2)CC1`, the composite z-score amounted to 0.853.
Still for that read-out and setting: with `C=C(COC)/C(=C/C[C@H](OC(C)=O)c1ccc(OCCO)cc1)c1cc(C(=O)OC)ccc1OC` the figure was 1.66.
`CC1CC/C=C\[C@H]2OC34C=CCN(c5ccc(Cl)cc5)C(=O)[C@H]3N(CCCCCO)C(=O)[C@]4(C)C2C(=O)O1` (some centres not stated) yielded a composite z-score of -0.778.
The same measure, in the same setting: in the case of `CN1C(=O)C2C=CC(C(O)c3cccc(O)c3)N(Nc3ccccc3)C2C1=O` (configuration not stated) it was 0.152.
The same measure, in the same setting: with `O=C1NC(=O)C2C1C=CC(C(O)c1c(F)cccc1Cl)N2Nc1ccc(Cl)cc1Cl` (configuration not stated) the figure was -0.507.
On the same count and under the same terms, in the case of `COc1ccc([Si](C)(C)[C@@H]2[C@@H](CCO)O[C@]3(C(=O)N(Cc4ccc(N5CCCCC5=O)cc4)c4ccccc43)[C@H]2C)cc1` it was 0.572.
As for `C=CCC(OC(C)=O)[C@@H]1[C@@H](N(Cc2cc3ccccc3o2)C(=O)c2ccc(C)cc2)c2cc(OCCCO)ccc2N1C(=O)Cc1ccc(OC)cc1` (some centres not stated), the composite z-score was -0.0083.
Same read-out and setting: in the case of `CCOc1cc(C(O)C2C=CC3C(=O)N(C)C(=O)C3N2Nc2ccccc2)ccc1O` (configuration not stated) it was -0.0696; in that of `O=C(CS)NCCCCCCNC(=O)[C@H]1C[C@H]2C(=O)N[C@@H](Cc3ccccc3)C(=O)N2[C@H]1c1ccc(O)cc1`, 0.852; in that of `CC(c1ccccc1)C(O)C1C=CC2C(=O)N(c3ccccc3)C(=O)C2N1Nc1ccc([N+](=O)[O-])cc1` (configuration not stated), 0.44.
Same read-out and setting: with `COc1ccccc1CN1C(=O)c2ccccc2[C@@]2(Cc3ccccc3N(CC(F)(F)F)C2=O)[C@@H]1c1ccc(CO)cc1` the figure was 0.292.
Compound `COC(=O)C(CC#Cc1ccc2c(c1)[C@]1(C(=O)N2)[C@H](C(=O)N2CCN(c3ncccn3)CC2)[C@H]2C(=O)O[C@H](c3ccccc3)[C@H](c3ccccc3)N2[C@@H]1c1ccc(OCCO)cc1)C(=O)OC` yielded a composite z-score of 1.31.
As for `[N-]=[N+]=Nc1ccccc1[C@@H]1OC(c2ccc(OCCCO)cc2)=N[C@]1(Cc1ccccc1)C(=O)NCC(O)CO` (some centres not stated), the composite z-score is -0.823.
The same measure, in the same setting: with `Cc1cc(C)c(C(O)C2C=CC3C(=O)NC(=O)C3N2Nc2ccc(Cl)cc2Cl)c(C)c1` (configuration not stated) the figure was -0.0986.
Same read-out and setting: in the case of `COC(=O)c1c2oc(c1C(=O)OC)C(=O)N(Cc1ccccc1)Cc1cn(nn1)C[C@H](Cc1ccccc1)NC(=O)N[C@H](CO)CC2` it was 0.717; in that of `C=CCNC(=O)[C@H]1[C@@H]2C(=O)O[C@@H](c3ccccc3)[C@@H](c3ccccc3)N2[C@@H](c2ccc(O)cc2)[C@]12C(=O)N(C(=O)OCCOC)c1ccccc12`, 0.31.
For the compound `O=C1C=C(c2ccccc2)C(=O)c2ccc([C@H]3Oc4ccccc4S(=O)(=O)N4CCC[C@@H]34)cc21`, the composite z-score is 0.203.
On the same count and under the same terms, with `Cc1ccc(S[C@]2(C(=O)NCC(F)(F)F)CC(=O)N(C3CCCCC3)[C@@H]2c2ccc(CO)cc2I)cc1` the figure was 0.465; with `COc1ccc(C#Cc2ccc3c(c2)[C@]2(C(=O)N3)[C@H](c3ccc(O)cc3)N3[C@H](c4ccccc4)[C@H](c4ccccc4)OC(=O)[C@H]3[C@@H]2C(=O)O)cc1`, -0.211; with `COC(=O)[C@@]1(Cc2ccc(OC)cc2)[C@@H]2C(=CC(=O)[C@H]2CC(=O)C(=O)N(C)C)CN1C(=O)c1ccccc1`, -0.973.
The same measure, in the same setting: with `CCOC(=O)c1ccc(NC(=O)O[C@H]2[C@H](OC(=O)Nc3ccc4c(c3)OCO4)[C@H](OC(=O)Nc3ccc4c(c3)OCO4)[C@@H](OC)O[C@@H]2CO)cc1` the figure was 1.24.
On the same count and under the same terms, in the case of `C=CCN1Cc2ccccc2[C@H]2OC(c3ccc(OCCCO)cc3)=N[C@@]2(CC=C)C1=O` it was 0.834.
Turning to `CN(C)CCCNC(=O)[C@@]1(C)c2ccccc2C(=O)N(Cc2ccccc2)[C@H]1c1ccc(CO)cc1`, the composite z-score is -0.067.
Same read-out and setting: in the case of `CCCCCCCCCCC(O)C1C=CC2C(=O)N(C)C(=O)C2N1NC(=O)OC(C)(C)C` (configuration not stated) it was -0.19.

The test system of the next experiment is wheat germ agglutinin (Triticum aestivum), Alexa647-labelled. The experiment is described as follows: wheat germ agglutinin binders on compound microarrays, profiling panel, artefact control for SMM control-protein annotation, biochemical, small-molecule microarray, 635/667 nm fluorescence (AID 1140).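 Further: score merges 667 nm feature emission with signal to noise over triplicate slides.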 As to conditions: WGA-A647 binding, 635 nm fluorescence, higher = more signal.
`CN1C(=O)C2C=CC(C(O)C#Cc3ccccc3)N(Nc3ccccc3)C2C1=O` (configuration not stated) had a composite z-score of 1.24.
The compound `CN(C)c1ccc(C(O)C2C=CC3C(=O)N(c4ccccc4)C(=O)C3N2Nc2ccc([N+](=O)[O-])cc2)cc1` (configuration not stated) registered a composite z-score of 0.623.
The same measure, in the same setting: in the case of `CN(C)C(=O)[C@@]1(Cc2ccccc2CN=[N+]=[N-])N=C(c2ccc(OCCCO)cc2)O[C@H]1c1ccccc1CN=[N+]=[N-]` it was 1.12; in that of `O=C1OCC=C[C@H]2OC34C=CCN(Cn5nnc6ccccc65)C(=O)[C@H]3N(CCCO)C(=O)[C@@H]4[C@@H]12` (some centres not stated), -0.43.
The same measure, in the same setting: with `C[N+](C)(C)CCCCCCNC(=O)[C@H]1C[C@H]2C(=O)N[C@@H](Cc3ccccc3)C(=O)N2[C@H]1c1ccc(O)cc1` the figure was 0.112.
The same measure, in the same setting: with `COCCOC(=O)N1C(=O)[C@@]2(c3cc(C#CCCO)ccc31)[C@H](C(=O)Nc1nc3ccccc3s1)[C@H]1C(=O)O[C@H](c3ccccc3)[C@H](c3ccccc3)N1[C@@H]2c1ccccc1OCCO` the figure was 0.902; with `COc1cc2c(cc1OC)CN(C(=O)[C@@H]1[C@H]3C(=O)O[C@H](c4ccccc4)[C@H](c4ccccc4)N3[C@H](c3ccc(OCCO)cc3)[C@@]13C(=O)Nc1ccc(C#CC4(O)CCCCCC4)cc13)CC2`, 0.831; with `COc1cc(CO)cc(I)c1O[C@H]1C=C(C(=O)NCCO)C[C@@H](NCc2ccc(F)cc2)[C@@H]1O`, 0.518.
The compound `[N-]=[N+]=NCc1ccccc1C[C@@]1(C(=O)NCc2ccccc2)N=C(c2ccc(OCCCO)cc2)O[C@@H]1c1ccccc1N=[N+]=[N-]` registered a composite z-score of 1.15.
With `O=C(CS)NCCCCCNC(=O)[C@@H]1C[C@@H]2C(=O)N3CCC[C@H]3C(=O)N2[C@@H]1c1cccc(OCCO)c1`, the composite z-score is -0.161.
The same measure, in the same setting: in the case of `C=C(C)c1cc2c(c(CCCCCC)n1)[Si](C(C)C)(C(C)C)OC2` it was -1.19.
On the same count and under the same terms, with `CCCCC(O)C1C=CC2C(=O)N(c3ccccc3)C(=O)C2N1Nc1ccc(C(C)C)cc1` (configuration not stated) the figure was 0.394.
In turn, `COCCOC(=O)N1C(=O)[C@@]2(c3cc(C#CC4=CCCCC4)ccc31)[C@H](c1ccc(OCCO)cc1)N1[C@H](c3ccccc3)[C@H](c3ccccc3)OC(=O)[C@H]1[C@@H]2C(=O)N1CCN(c2ncccn2)CC1` displayed a composite z-score of 0.5.
The same measure, in the same setting: with `C=C(COC)/C(=C/C[C@H](OC(C)=O)c1ccc(OCCO)cc1)c1cc(C(=O)OC)ccc1OC` the figure was 0.395; with `CC1CC/C=C\[C@H]2OC34C=CCN(c5ccc(Cl)cc5)C(=O)[C@H]3N(CCCCCO)C(=O)[C@]4(C)C2C(=O)O1` (some centres not stated), -0.141.
Still for that read-out and setting: in the case of `CN1C(=O)C2C=CC(C(O)c3cccc(O)c3)N(Nc3ccccc3)C2C1=O` (configuration not stated) it was 0.275; in that of `O=C1NC(=O)C2C1C=CC(C(O)c1c(F)cccc1Cl)N2Nc1ccc(Cl)cc1Cl` (configuration not stated), 1.31; in that of `COc1ccc([Si](C)(C)[C@@H]2[C@@H](CCO)O[C@]3(C(=O)N(Cc4ccc(N5CCCCC5=O)cc4)c4ccccc43)[C@H]2C)cc1`, 0.916.
`C=CCC(OC(C)=O)[C@@H]1[C@@H](N(Cc2cc3ccccc3o2)C(=O)c2ccc(C)cc2)c2cc(OCCCO)ccc2N1C(=O)Cc1ccc(OC)cc1` (some centres not stated): the composite z-score was found to be 0.273.
As for `CCOc1cc(C(O)C2C=CC3C(=O)N(C)C(=O)C3N2Nc2ccccc2)ccc1O` (configuration not stated), the composite z-score stood at 0.974.
On the same count and under the same terms, with `O=C(CS)NCCCCCCNC(=O)[C@H]1C[C@H]2C(=O)N[C@@H](Cc3ccccc3)C(=O)N2[C@H]1c1ccc(O)cc1` the figure was 0.195; with `CC(c1ccccc1)C(O)C1C=CC2C(=O)N(c3ccccc3)C(=O)C2N1Nc1ccc([N+](=O)[O-])cc1` (configuration not stated), 0.783.
Same read-out and setting: in the case of `COc1ccccc1CN1C(=O)c2ccccc2[C@@]2(Cc3ccccc3N(CC(F)(F)F)C2=O)[C@@H]1c1ccc(CO)cc1` it was -0.0716; in that of `COC(=O)C(CC#Cc1ccc2c(c1)[C@]1(C(=O)N2)[C@H](C(=O)N2CCN(c3ncccn3)CC2)[C@H]2C(=O)O[C@H](c3ccccc3)[C@H](c3ccccc3)N2[C@@H]1c1ccc(OCCO)cc1)C(=O)OC`, 1.03.
In turn, `[N-]=[N+]=Nc1ccccc1[C@@H]1OC(c2ccc(OCCCO)cc2)=N[C@]1(Cc1ccccc1)C(=O)NCC(O)CO` (some centres not stated) came in with a composite z-score of 1.2.
For `Cc1cc(C)c(C(O)C2C=CC3C(=O)NC(=O)C3N2Nc2ccc(Cl)cc2Cl)c(C)c1` (configuration not stated), the composite z-score worked out at 1.19.
Still for that read-out and setting: with `COC(=O)c1c2oc(c1C(=O)OC)C(=O)N(Cc1ccccc1)Cc1cn(nn1)C[C@H](Cc1ccccc1)NC(=O)N[C@H](CO)CC2` the figure was 0.134; with `C=CCNC(=O)[C@H]1[C@@H]2C(=O)O[C@@H](c3ccccc3)[C@@H](c3ccccc3)N2[C@@H](c2ccc(O)cc2)[C@]12C(=O)N(C(=O)OCCOC)c1ccccc12`, 0.708; with `O=C1C=C(c2ccccc2)C(=O)c2ccc([C@H]3Oc4ccccc4S(=O)(=O)N4CCC[C@@H]34)cc21`, -0.0704.
The same measure, in the same setting: in the case of `Cc1ccc(S[C@]2(C(=O)NCC(F)(F)F)CC(=O)N(C3CCCCC3)[C@@H]2c2ccc(CO)cc2I)cc1` it was 0.395; in that of `COc1ccc(C#Cc2ccc3c(c2)[C@]2(C(=O)N3)[C@H](c3ccc(O)cc3)N3[C@H](c4ccccc4)[C@H](c4ccccc4)OC(=O)[C@H]3[C@@H]2C(=O)O)cc1`, -0.178.
Still for that read-out and setting: with `COC(=O)[C@@]1(Cc2ccc(OC)cc2)[C@@H]2C(=CC(=O)[C@H]2CC(=O)C(=O)N(C)C)CN1C(=O)c1ccccc1` the figure was 0.521.
In the case of `CCOC(=O)c1ccc(NC(=O)O[C@H]2[C@H](OC(=O)Nc3ccc4c(c3)OCO4)[C@H](OC(=O)Nc3ccc4c(c3)OCO4)[C@@H](OC)O[C@@H]2CO)cc1`, the composite z-score worked out at 0.743.
On the same count and under the same terms, in the case of `C=CCN1Cc2ccccc2[C@H]2OC(c3ccc(OCCCO)cc3)=N[C@@]2(CC=C)C1=O` it was 0.619.
The same measure, in the same setting: with `CN(C)CCCNC(=O)[C@@]1(C)c2ccccc2C(=O)N(Cc2ccccc2)[C@H]1c1ccc(CO)cc1` the figure was -0.749; with `CCCCCCCCCCC(O)C1C=CC2C(=O)N(C)C(=O)C2N1NC(=O)OC(C)(C)C` (configuration not stated), 0.474.
